This is part of a sample that, as a whole, favours compounds with a hit. Of some 83,000 tested, about 20% had one in any assay.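 Testing used 96-well plates and a 48-hour single-concentration exposure. Example: -40 means 40% of the starting cells died.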 Activity calls are given as the source filed them. How the source made its calls: active means growth percent below 10; inactive means the rest.

The first experiment deals with HOP-62 NSCLC. Kind of experiment: NCI-60 one-dose screen, 48 h (100 = growth as untreated, 0 = no growth, -100 = all killed). Particulars: 10 µM unless noted.
On to `COc1ccc(C2=Nc3c/c(=C\c4c(O)[nH]c5cc(Cl)ccc45)ccc3=N2)cc1`, for which the growth was 77.3% (inactive). On the same count and under the same terms, the same measure for `CCCCCCCCCCCCCCCCCCOc1ccccc1CC(=O)NCC[N+]1(C)CCOCC1`: 53% (inactive). Take `Cc1ccc(-c2cc(C(=O)N3N=C(c4ccc(N)cc4)CC3c3ccc(Cl)cc3)c3ccccc3n2)cc1` (configuration not stated): the growth is 33.9% (inactive). `O=C(CN1C(=O)/C(=C/c2ccco2)SC1=S)NCCc1c[nH]c2ccc(F)cc12`: the growth was 117% (inactive). On the same count and under the same terms, the same measure for `CCN(CC)CCN(CCN(CC)CC)c1ccccc1`: 98.5% (inactive); for `COc1cc(C(=O)C(=O)c2cc(OC)c(O)c(OC)c2)cc(OC)c1O`: 93.2% (inactive); for `O=C(/C=C/c1ccc(Br)cc1)c1ccc(-n2cc(CN3CCN(c4cc5c(cc4F)c(=O)c(C(=O)O)cn5C4CC4)CC3)nn2)cc1`: 87.4% (inactive).

The subject of the next experiment is NCI-H460 lung. The description is as above. Particulars: 10 µM unless noted.
As to `Fc1ccc(COc2ccc(Nc3ncnc4sc5c(c34)CCCC5)cc2)cc1`, the growth was 97.3% (inactive). Same read-out and setting: the same measure for `COc1cc(C2Cc3ncccc3-c3[nH]c(=O)c4cccnc4c32)cc(OC)c1OC` (configuration not stated): 9.39% (active); for `O=C(c1ccc(Cl)cc1Cl)N1c2ccccc2Sc2ccccc21`: 18.3% (inactive). The same measure, in the same setting: the same measure for `O=C(N/N=C/c1ccc([N+](=O)[O-])cc1)c1ccc2nc(-c3ccc(Cl)cc3)[nH]c2c1`: 5.44% (active); for `O=C(NCc1ccccc1O)c1cccc2ccccc12`: 70.3% (inactive). On the same count and under the same terms, the same measure for `CC1=C(C(=O)n2c3ccccc3c3ccccc32)C(c2cccc([N+](=O)[O-])c2)C(C(=O)n2c3ccccc3c3ccccc32)=C(C)N1`: 102% (inactive); for `COc1ccc(/C=C/C(=O)c2ccc(NC(=O)CSc3nnc(-c4cc(-c5ccccc5)nc5ccccc45)n3-c3ccccc3)cc2)cc1`: 107% (inactive); for `Cn1cc(-c2nc(-c3c[nH]c4ccncc34)cs2)c2cc(Br)ccc21`: -71.4% (active). Take `C#Cc1cccc(Oc2ccc(NC(=O)CCl)cc2)c1`: the growth was 19% [8.25 µM] (inactive). On to `CC1(C)CC[C@]2(C(=O)N3CCOCC3)CC[C@]3(C)C(=CC[C@@H]4[C@@]5(C)C/C(=C/c6ccncc6)C(=O)C(C)(C)[C@@H]5CC[C@]43C)[C@@H]2C1`, for which the growth is -21.8% (active).

For `CC(C)c1ccc(NC(=O)Nc2ccc(NC(=O)c3ccccc3N)cc2)cc1`, the growth was 22.7% (inactive). On to `Cc1cc(C(=O)Nc2cc(Nc3ncccc3-c3ncnc4nc[nH]c34)ccc2F)cc(C(F)(F)F)c1`, for which the growth is 48.8% (inactive).

For the compound `COc1cc2c3c(n(CCCCNCCCn4c5c(c6cc(OC)c(OC)cc6c4=O)C(=O)c4cc6c(cc4-5)OCO6)c(=O)c2cc1OC)-c1cc2c(cc1C3=O)OCO2`, the growth was 106% (inactive). On the same count and under the same terms, the same measure for `CNC(=O)c1c(NC(=O)c2ccc(C(C)(C)C)cc2)sc2c(CN(C)C)c(O)ccc12`: -72.5% (active); for `CCCCn1sc(=O)n(Cc2ccc(CNC(=O)OCc3ccc4c(Cl)cc(Cl)c(O)c4n3)cc2)c1=O`: 26.5% (inactive). Same read-out and setting: the same measure for `O=C1Nc2ccc(F)cc2/C1=N/c1nnc(Sc2ccccc2)s1`: 95.6% (inactive); for `N#Cc1c(N2CCOCC2)nc(=S)[nH]c1-c1ccccc1`: 68.9% (inactive).

For `O=C(CSc1nnc2sc(Nc3cccc(Cl)c3)nn12)c1ccc(F)cc1`, the growth was 95.8% (inactive).

As to `C=C(CO)[C@@H]1CC[C@]2(COC3CCCCO3)CC[C@]3(C)[C@H](CC[C@@H]4[C@@]5(C)C=C(C=O)C(=O)C(C)(C)[C@@H]5CC[C@]43C)[C@@H]12` (some centres not stated), the growth was -73.1% (active). On the same count and under the same terms, the same measure for `COc1ccc(-c2cc(C(=O)N3N=C(c4ccc(N)cc4)CC3c3ccccc3)c3ccccc3n2)cc1` (configuration not stated): 18.2% (inactive); for `COc1ccc(-c2cc(-c3cc(OC)c(OC)c(OC)c3)c(C#N)c(=O)n2CCCCCC(=O)NO)cc1`: 96.6% (inactive). The same measure, in the same setting: the same measure for `Cn1ccnc1C(=O)/C=C/c1ccc(C(=O)Nc2ccc(F)cc2)cc1`: -44.5% (active); for `C=C1C(=O)O[C@H]2[C@H]1CC/C(COC(=O)NCCCCCCCCNC(=O)OC/C1=C/CC[C@@]3(C)O[C@H]3[C@H]3OC(=O)C(=C)[C@@H]3CC1)=C\CC[C@@]1(C)O[C@@H]21`: -51.1% (active).

On to `C/C(C=O)=C\c1ccc2c(c1)OCO2`, for which the growth is 118% (inactive). Same read-out and setting: the same measure for `COc1cccc(/C=C/C(=O)c2cc3c(N)c(C(=O)Nc4cccc(Cl)c4C)sc3nc2C)c1`: -23.5% (active); for `COC(=O)/C=C1/SC(=Nc2cccc(Cl)c2)N(CCc2c[nH]c3ccc(O)cc23)C1=O`: 37% (inactive). On the same count and under the same terms, the same measure for `CCC/C(=N\NC(N)=O)C(OC)OC`: 109% (inactive); for `COc1ccc2cc(Cn3cc[n+](Cc4ccc5ccccc5c4)c3)ccc2c1`: 38.3% (inactive); for `Cn1c(=O)c2c(c3ccccc31)OC(N)=C(C#N)C21C(=O)c2ccccc2C1=O`: 85% (inactive).

As for `CN1CCN(c2ccc3c(c2)nc(NNC(=O)c2cnccn2)c2cccn23)CC1`, the growth was 9.73% (active). Regarding `Cc1cc(C)c(-c2c(O)c(Br)c(-c3c(C)cc(C)c(Br)c3C)c(O)c2Br)c(C)c1Br`, the growth was 1.57% (active). Still for that read-out and setting: the same measure for `CCN(CC)S(=O)(=O)c1ccc(S(=O)(=O)N2CCC[C@@H](C(=O)N3CCN(C(=O)OC(C)(C)C)CC3)C2)cc1`: 73.4% (inactive); for `O=C1/C=C/[C@@H](O)[C@@H]2C[C@@H](O)C[C@H]2/C=C/CCC[C@H](CCOCc2ccccc2)O1`: 16.2% (inactive); for `COc1ccc(C2=Nc3c/c(=C\c4c(O)[nH]c5cc(Cl)ccc45)ccc3=N2)cc1`: 93.6% (inactive).

For `CCCCCCCCCCCCCCCCCCOc1ccccc1CC(=O)NCC[N+]1(C)CCOCC1`, the growth was 45.7% (inactive).

Regarding `Cc1ccc(-c2cc(C(=O)N3N=C(c4ccc(N)cc4)CC3c3ccc(Cl)cc3)c3ccccc3n2)cc1` (configuration not stated), the growth is 12.9% (inactive). As to `O=C(CN1C(=O)/C(=C/c2ccco2)SC1=S)NCCc1c[nH]c2ccc(F)cc12`, the growth is 103% (inactive). For `CCN(CC)CCN(CCN(CC)CC)c1ccccc1`, the growth is 107% (inactive).

In the case of `COc1cc(C(=O)C(=O)c2cc(OC)c(O)c(OC)c2)cc(OC)c1O`, the growth was 101% (inactive).

For the compound `O=C(/C=C/c1ccc(Br)cc1)c1ccc(-n2cc(CN3CCN(c4cc5c(cc4F)c(=O)c(C(=O)O)cn5C4CC4)CC3)nn2)cc1`, the growth is 85.8% (inactive).

(Values after PubChem BioAssay (NCI).)
